Data reported in PubChem BioAssay (Tox21).
Values without a mark were called inactive. Inconclusive results are not listed. Where a call stands in place of a potency, no number is given. Calls of active or inactive are those of the source. Unless noted, the call rests on the fitted dose curve; in most records, active means well fitted curve in the direction sought with a large enough effect in the repeat runs; inconclusive means weak or mixed curves; inactive means no such curve, though single readings can be large; an effect the other way counts as inactive or inconclusive.

Experiments:
[1] = qHTS assay to identify small molecule agonists of the androgen receptor (AR) signaling pathway in the presence of an antagonist - cell viability counter screen (AID 1259379);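 further: MDA-kb2 human breast cancer cells carrying an MMTV luciferase reporter; series mostly up to about 92 µM; nearly all actives have a fitted effect of over 25% in size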
How it was run: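 A CellTiter-Fluor read-out measured viability of MDA-kb2 reporter cells (MMTV promoter with AR and GR response elements). Treatment: nilutamide 3.0uM final with compounds at 15 concentrations, 16 hr, 37C, 0% CO2.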

[2] = qHTS assay to identify small molecule agonists of the estrogen receptor beta (ER-beta) signaling pathway - cell viability counter screen (AID 1259380); further: nearly all actives have a fitted effect of over 30% in size; further: potency means the concentration at half of the fitted maximal effect
How it was run: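 Cells used were ER-beta-UAS-bla HEK293T in medium with 2% charcoal-stripped FBS. They were treated for 16 hr at 37C. Viability came from CellTiter-Glo luminescence.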

[3] = molecular target: Androgen receptor (Homo sapiens) (UniProt P10275); assay: qHTS assay to identify small molecule agonists of the androgen receptor (AR) signaling pathway in the presence of an antagonist (AID 1259381; calls by dose curve; further: nearly all actives have a fitted effect of over 15% in size)
How it was run: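 Using human MDA-kb2 cells with an MMTV promoter–luciferase construct (AR and GR response elements), agonist activity is scored under 3.0uM nilutamide (final) co-treatment; 16hr incubation, 37C, luminescence readout via ONE-Glo.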

[4] = qHTS assay to identify small molecule antagonists of the estrogen receptor beta (ER-beta) signaling pathway - cell viability counter screen (AID 1259382); further: nearly all actives have a fitted effect of over 55% in size; further: potency means the concentration at half of the fitted maximal effect
How it was run: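 Agonist-stimulated (1nM E2) ER-beta-UAS-bla HEK293T cells are incubated with library compounds for 16 hr at 37C. Cell viability is then assessed in the reporter-assay wells by adding CellTiter-Glo and reading luminescence after 30 min.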

[5] = molecular target: Estrogen receptor (Homo sapiens) (UniProt P03372); assay: qHTS assay to identify small molecule agonists of the estrogen receptor alpha (ER-alpha) signaling pathway in the presence of an antagonist (AID 1259383; calls by dose curve; further: nearly all actives have a fitted effect of over 15% in size; further: potency means the concentration at half of the fitted maximal effect)
How it was run: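 Using VM7Luc4E2 cells seeded 24hr before treatment, antagonist ICI-182,780 (10.0nM final) was added, followed by compounds at 15 concentrations. Plates incubated 22hr; ONE-Glo luminescence quantified reporter activity.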

[6] = qHTS assay to identify small molecule agonists or antagonists of the thyroid stimulating hormone receptor (TSHR) signaling pathway - wild type cell line counter screen (AID 1259384; calls by dose curve)
How it was run: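 Wild-type Hek293 cells, 800/well, 18 h at 37C, then compound with Ro20-1724 for 30 min RT. cAMP by HTRF (cAMP-d2/anti-cAMP cryptate), 1 h RT, fluorescence read. 15 concentrations, triplicates.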

[7] = molecular target: Thyrotropin receptor (Homo sapiens) (UniProt P16473); assay: qHTS assay to identify small molecule antagonists of the thyroid stimulating hormone receptor (TSHR) signaling pathway (AID 1259385; calls by dose curve; further: nearly all actives have a fitted effect of over 20% in size; further: potency means the concentration at half of the fitted maximal effect)
How it was run: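 TSHR-HEK293 cells (800/well) plated 18 h, then compounds with Ro20-1724 and TSH at 1.5 ng/mL final, 30 min at room temperature. cAMP quantified by HTRF (cAMP-d2/anti-cAMP-cryptate, 1 h); 15 concentrations in triplicate.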

[8] = qHTS assay to identify small molecule agonists of the estrogen receptor alpha (ER-alpha) signaling pathway in the presence of an antagonist - cell viability counter screen (AID 1259386);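 further: series mostly up to about 92 µM; cells exposed to compounds for 22 h at 37 °C before the viability read; nearly all actives have a fitted effect of over 30% in size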
How it was run: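 ICI-182,780 at 10.0nM final accompanies the compound titration (15 concentrations, 22hr, 37C) on VM7Luc4E2 cells. The CellTiter-Fluor fluorescence readout runs in the same wells as the luciferase assay.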

[9] = molecular target: Estrogen receptor beta (Homo sapiens) (UniProt Q92731); assay: qHTS assay to identify small molecule antagonists of the estrogen receptor beta (ER-beta) signaling pathway (AID 1259378; active means well fitted inhibition curve with a large enough effect in the signal ratio in the repeat runs, not every such curve was filed as active; the % refers to the signal ratio; further: potency means the concentration at half of the fitted maximal effect)
How it was run: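 ER-beta-UAS-bla HEK293T cells in 2% charcoal-stripped FBS medium treated with compound plus 1nM final 17-beta-estradiol for 16 hr at 37C. Beta-lactamase reporter read by FRET substrate fluorescence after 2 hours at room temperature.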

Sequence of Estrogen receptor (Homo sapiens) (P03372 whole entry, looked up): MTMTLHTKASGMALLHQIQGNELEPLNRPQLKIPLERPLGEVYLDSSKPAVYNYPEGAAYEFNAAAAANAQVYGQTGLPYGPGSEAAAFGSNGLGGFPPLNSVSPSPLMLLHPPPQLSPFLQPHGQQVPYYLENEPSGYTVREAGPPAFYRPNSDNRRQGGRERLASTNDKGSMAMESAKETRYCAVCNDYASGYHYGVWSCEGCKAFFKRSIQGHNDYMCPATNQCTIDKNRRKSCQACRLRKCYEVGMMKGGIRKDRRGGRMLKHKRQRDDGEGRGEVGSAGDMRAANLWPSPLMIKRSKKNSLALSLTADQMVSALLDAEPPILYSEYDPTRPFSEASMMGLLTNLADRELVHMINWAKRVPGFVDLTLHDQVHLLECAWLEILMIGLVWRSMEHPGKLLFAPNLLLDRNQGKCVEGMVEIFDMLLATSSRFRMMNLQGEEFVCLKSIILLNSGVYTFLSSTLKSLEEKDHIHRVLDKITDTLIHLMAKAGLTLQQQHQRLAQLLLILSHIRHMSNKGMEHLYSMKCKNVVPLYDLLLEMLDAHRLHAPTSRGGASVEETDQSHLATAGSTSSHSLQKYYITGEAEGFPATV
Sequence of Thyrotropin receptor (Homo sapiens) (P16473 whole entry, looked up): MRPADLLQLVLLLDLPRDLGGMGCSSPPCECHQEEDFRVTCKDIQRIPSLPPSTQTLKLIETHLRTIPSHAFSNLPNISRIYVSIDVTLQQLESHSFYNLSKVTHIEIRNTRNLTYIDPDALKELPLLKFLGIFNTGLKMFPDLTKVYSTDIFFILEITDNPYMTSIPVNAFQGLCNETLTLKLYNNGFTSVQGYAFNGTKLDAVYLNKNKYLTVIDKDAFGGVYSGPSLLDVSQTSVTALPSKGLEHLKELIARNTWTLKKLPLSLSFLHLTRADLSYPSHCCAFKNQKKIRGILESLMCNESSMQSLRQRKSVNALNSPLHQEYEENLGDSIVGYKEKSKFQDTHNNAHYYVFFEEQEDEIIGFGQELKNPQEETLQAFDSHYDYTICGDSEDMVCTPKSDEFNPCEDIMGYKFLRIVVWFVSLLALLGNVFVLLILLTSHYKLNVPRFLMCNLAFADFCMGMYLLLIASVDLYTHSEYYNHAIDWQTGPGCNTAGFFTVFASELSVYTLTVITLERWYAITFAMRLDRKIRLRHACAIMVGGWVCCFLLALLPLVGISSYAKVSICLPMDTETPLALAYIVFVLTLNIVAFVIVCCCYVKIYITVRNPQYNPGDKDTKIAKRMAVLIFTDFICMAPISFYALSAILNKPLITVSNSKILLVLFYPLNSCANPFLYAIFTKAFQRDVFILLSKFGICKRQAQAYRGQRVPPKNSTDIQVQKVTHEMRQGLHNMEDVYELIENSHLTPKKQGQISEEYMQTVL
Sequence of Androgen receptor (Homo sapiens) (P10275 whole entry, looked up): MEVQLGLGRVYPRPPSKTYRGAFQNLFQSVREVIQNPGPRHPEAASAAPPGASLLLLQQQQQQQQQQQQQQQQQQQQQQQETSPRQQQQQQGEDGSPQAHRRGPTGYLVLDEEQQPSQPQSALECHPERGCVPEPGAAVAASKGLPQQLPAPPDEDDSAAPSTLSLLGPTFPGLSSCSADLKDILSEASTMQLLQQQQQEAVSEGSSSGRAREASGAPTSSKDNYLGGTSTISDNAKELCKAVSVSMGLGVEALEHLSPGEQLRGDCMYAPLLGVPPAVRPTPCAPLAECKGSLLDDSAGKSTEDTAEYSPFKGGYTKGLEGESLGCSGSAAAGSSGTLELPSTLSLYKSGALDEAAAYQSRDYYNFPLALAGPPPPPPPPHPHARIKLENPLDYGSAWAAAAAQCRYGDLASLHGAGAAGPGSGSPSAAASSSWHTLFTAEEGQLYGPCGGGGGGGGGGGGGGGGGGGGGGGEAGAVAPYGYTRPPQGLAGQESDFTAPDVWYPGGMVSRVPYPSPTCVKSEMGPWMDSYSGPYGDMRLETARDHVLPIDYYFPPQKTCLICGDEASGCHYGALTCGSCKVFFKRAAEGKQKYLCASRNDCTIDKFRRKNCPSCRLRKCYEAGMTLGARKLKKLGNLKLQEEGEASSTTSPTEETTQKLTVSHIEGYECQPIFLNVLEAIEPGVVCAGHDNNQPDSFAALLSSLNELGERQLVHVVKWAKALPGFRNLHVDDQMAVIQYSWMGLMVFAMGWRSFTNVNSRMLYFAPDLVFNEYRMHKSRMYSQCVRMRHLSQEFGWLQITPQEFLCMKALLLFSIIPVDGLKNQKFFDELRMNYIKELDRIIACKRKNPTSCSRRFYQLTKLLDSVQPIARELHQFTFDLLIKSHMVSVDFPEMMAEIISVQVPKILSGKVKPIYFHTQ
Sequence of Estrogen receptor beta (Homo sapiens) (Q92731 whole entry, looked up): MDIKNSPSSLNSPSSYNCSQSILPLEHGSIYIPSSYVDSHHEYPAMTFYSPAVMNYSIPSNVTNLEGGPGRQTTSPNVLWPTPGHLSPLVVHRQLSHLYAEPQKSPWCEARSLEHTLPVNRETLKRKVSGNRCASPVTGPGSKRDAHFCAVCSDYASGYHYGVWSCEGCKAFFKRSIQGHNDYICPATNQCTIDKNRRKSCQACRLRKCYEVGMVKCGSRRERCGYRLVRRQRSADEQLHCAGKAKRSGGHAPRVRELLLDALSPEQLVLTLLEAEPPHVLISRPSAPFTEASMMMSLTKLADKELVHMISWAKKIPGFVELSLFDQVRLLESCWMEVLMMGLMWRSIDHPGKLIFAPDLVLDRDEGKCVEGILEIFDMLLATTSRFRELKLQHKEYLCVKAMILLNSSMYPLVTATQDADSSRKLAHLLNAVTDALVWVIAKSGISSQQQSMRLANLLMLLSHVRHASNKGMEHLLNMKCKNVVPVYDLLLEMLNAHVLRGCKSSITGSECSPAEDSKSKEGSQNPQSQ

In the case of C[C@H](N)C(=O)N[C@@H](C)C(=O)NC1[C@H]2CN(c3nc4c(cc3F)c(=O)c(C(=O)O)cn4-c3ccc(F)cc3F)C[C@@H]12 (stereo partly drawn), the Potency [1] is reported as “inactive”, the Potency [2] is reported as “inactive” and the Potency [3] is reported as “inactive”. The Potency [4] was “inactive”, the Potency [5] was “inactive” and the outcome [6] was “inactive”. For the same compound, the Potency [7] was “inactive” and the Potency [8] was “inactive”.

In the case of NCCOCCOCCN, the Potency [9] is reported as “inactive”, the Potency [1] is reported as “inactive” and the Potency [3] is reported as “inactive”. The outcome [6] was “inactive”, the Potency [7] was “inactive” and the Potency [8] was “inactive”.

With C[Si](C)(C)O[Si](C)(C)O[Si](C)(C)C the Potency [9] was “inactive”, the Potency [1] was “inactive” and the Potency [4] was “inactive”. The outcome [6] was “inactive”, the Potency [7] was “inactive” and the Potency [8] was “inactive”.

In the case of CCC(C(=O)O)c1ccc(N2Cc3ccccc3C2=O)cc1 (stereo not drawn), the Potency [1] is reported as “inactive”, the Potency [2] is reported as “inactive” and the Potency [3] is reported as “inactive”. The Potency [4] was “inactive”, the Potency [5] was “inactive” and the Potency [8] was “inactive”.

For CCN(CCCCOC(=O)c1ccc(OC)c(OC)c1)C(C)Cc1ccc(OC)cc1 (stereo not drawn), the Potency [9] was “inactive”, the Potency [1] was “inactive” and the Potency [4] was “inactive”. For the same compound, the Potency [5] was “inactive”, the outcome [6] was “inactive” and the Potency [7] was 29.8 µM (active). The Potency [8] was “inactive”.

For O=c1[nH][nH]c2ccccc12, the Potency [9] was “inactive”, the Potency [3] was “inactive” and the Potency [5] was “inactive”. For the same compound, the outcome [6] was “inactive”, the Potency [7] was “inactive” and the Potency [8] was “inactive”.

With CCCCCCCCS the Potency [9] was “inactive”, the Potency [1] was “inactive” and the Potency [2] was “inactive”. The Potency [4] was “inactive” and the Potency [8] was “inactive”.

With C=CC(C)CCC=C(C)C (stereo not drawn) the Potency [9] was “inactive”, the Potency [1] was “inactive” and the Potency [2] was “inactive”. For the same compound, the outcome [6] was “inactive”, the Potency [7] was “inactive” and the Potency [8] was “inactive”.

In the case of CC1=C(C)C(=O)C(CCCCC#CCCCC#CCO)=C(C)C1=O, the Potency [9] is reported as 21.1 µM (active), the Potency [2] is reported as 18.8 µM (active) and the Potency [4] is reported as 26.6 µM (active). The Potency [5] was “inactive”, the outcome [6] was “inactive” and the Potency [7] was “inactive”.

For C=CC(=O)OCCCCCCCCCC, the Potency [1] was “inactive”, the Potency [2] was “inactive” and the Potency [4] was “inactive”. For the same compound, the Potency [5] was “inactive”, the outcome [6] was “inactive” and the Potency [7] was “inactive”. For the same compound, the Potency [8] was “inactive”.

For C=CC(O)CCCCC (stereo not drawn), the Potency [1] was “inactive”, the Potency [2] was “inactive” and the Potency [4] was “inactive”. The outcome [6] was “inactive”, the Potency [7] was “inactive” and the Potency [8] was “inactive”.

For Cc1cc(SC2=C(O)C[C@@](CCc3ccc(N)cc3)(C(C)C)OC2=O)c(C(C)(C)C)cc1CO, the Potency [1] was “inactive”, the Potency [2] was “inactive” and the Potency [3] was “inactive”. For the same compound, the outcome [6] was “inactive”, the Potency [7] was “inactive” and the Potency [8] was “inactive”.

For O=C(O)CCc1nc2ccccc2[nH]1, the Potency [1] was “inactive”, the Potency [2] was “inactive” and the Potency [4] was “inactive”. The Potency [5] was “inactive”.

With O=C(OCCCCCOC(=O)c1ccccc1)c1ccccc1 the Potency [1] was “inactive”, the Potency [2] was “inactive” and the Potency [4] was “inactive”. For the same compound, the Potency [5] was “inactive”, the outcome [6] was “inactive” and the Potency [7] was “inactive”. For the same compound, the Potency [8] was “inactive”.

With N#CCCCC(C#N)CCC#N (stereo not drawn) the Potency [1] was “inactive”, the Potency [2] was “inactive” and the Potency [4] was “inactive”. The Potency [5] was “inactive”, the outcome [6] was “inactive” and the Potency [7] was “inactive”. The Potency [8] was “inactive”.

For CC(C(=O)O)c1ccc(/C=C2\CCCCC2=O)cc1 (stereo not drawn), the Potency [1] was “inactive”, the Potency [2] was “inactive” and the Potency [4] was “inactive”. The outcome [6] was “inactive” and the Potency [8] was “inactive”.

In the case of O=C1c2ccccc2C(=O)C1c1ccc2ccccc2n1, the Potency [1] is reported as “inactive”, the Potency [2] is reported as “inactive” and the Potency [4] is reported as “inactive”. For the same compound, the outcome [6] was “inactive” and the Potency [7] was “inactive”.

In the case of COc1ccc(C(=O)Nc2ccccc2)cc1[N+](=O)[O-], the Potency [1] is reported as “inactive”, the Potency [2] is reported as 30.9 µM (active) and the Potency [4] is reported as “inactive”. The Potency [5] was “inactive”, the outcome [6] was “inactive” and the Potency [7] was “inactive”. For the same compound, the Potency [8] was “inactive”.

In the case of COc1cc(C)c(Cc2cnc(N)nc2N)cc1OC, the Potency [1] is reported as “inactive”, the Potency [2] is reported as “inactive” and the Potency [4] is reported as “inactive”. The Potency [8] was “inactive”.

With Nc1cccc2c(=O)[nH][nH]c(=O)c12 the Potency [1] was “inactive”, the Potency [2] was 24.5 µM (active) and the Potency [5] was “inactive”. For the same compound, the outcome [6] was “inactive”, the Potency [7] was “inactive” and the Potency [8] was “inactive”.

In the case of Cc1ccc(NC=O)c(C)c1, the Potency [1] is reported as “inactive”, the Potency [2] is reported as “inactive” and the Potency [4] is reported as “inactive”. The outcome [6] was “inactive”, the Potency [7] was “inactive” and the Potency [8] was “inactive”.

In the case of CC(CC(C#N)(c1ccccc1)C(C)C)N(C)C (stereo not drawn), the Potency [1] is reported as “inactive”, the Potency [2] is reported as “inactive” and the Potency [3] is reported as “inactive”. For the same compound, the Potency [5] was “inactive”, the outcome [6] was “inactive” and the Potency [8] was “inactive”.

In the case of CC1(COc2ccc(CC3SC(=O)NC3=O)cc2)CCCCC1 (stereo not drawn), the Potency [1] is reported as “inactive”, the Potency [2] is reported as 10.6 µM (active) and the Potency [4] is reported as “inactive”. For the same compound, the Potency [5] was “inactive”, the outcome [6] was “inactive” and the Potency [7] was “inactive”. The Potency [8] was “inactive”.

With CO[C@@H]1COCC[C@@H]1N[C@@H]1CC[C@@](C(=O)N2CCc3ncc(C(F)(F)F)cc3C2)(C(C)C)C1 the Potency [1] was “inactive”, the Potency [2] was “inactive” and the Potency [4] was “inactive”. The outcome [6] was “inactive”, the Potency [7] was “inactive” and the Potency [8] was “inactive”.

With CCc1ccc(C(=O)C(C)CN2CCCCC2)cc1 (stereo not drawn) the Potency [1] was “inactive”, the Potency [2] was “inactive” and the Potency [4] was “inactive”. The outcome [6] was “inactive”, the Potency [7] was “inactive” and the Potency [8] was “inactive”.

With O=C(Cl)c1ccc(F)c(Cl)c1 the Potency [1] was “inactive”, the Potency [2] was “inactive” and the Potency [4] was “inactive”. For the same compound, the Potency [5] was 0.864 µM (active), the outcome [6] was “inactive” and the Potency [7] was “inactive”. For the same compound, the Potency [8] was “inactive”.
